The nature of experiment [1]: qHTS assay to test for compound auto fluorescence at 535 nm (green) in HEK293 cells (AID 720680). Note: potency is the fitted concentration of half-maximal effect.
A short description of experiment [2]: qHTS assay to test for compound auto fluorescence at 460 nm (blue) in HEK293 cell free culture (AID 720681). The essentials: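 Blue fluorescence (Ex 405/Em 460 nm, triamterene-equivalent) was read immediately after pin transfer of compound or DMSO into medium (DMEM, 10% FBS) without cells.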
(In general: qHTS replaces the single test concentration by a dilution series.)

Experiment [3] is described as follows: qHTS assay to test for compound auto fluorescence at 535 nm (green) in HEK293 cell free culture (AID 720682). Note: potency is the fitted concentration of half-maximal effect. The essentials:
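Cell-free medium (DMEM, 10% FBS) receives compound or DMSO by pintool. Plate read directly at Ex 485/Em 535 nm. Signal converted to fluorescein equivalency.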

The nature of experiment [4]: qHTS assay to test for compound auto fluorescence at 590 nm (red) in HEK293 cell free culture (AID 720683). Summed up: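 Red-channel autofluorescence of compounds in culture medium (DMEM, 10% FBS), no cells, measured at 540/590 nm. Rose Bengal sodium is the reference fluorophore for equivalence.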
Experiment [5] can be described thus: qHTS assay to test for compound auto fluorescence at 590 nm (red) in HepG2 cell free culture (AID 720684). Summed up:
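Cell-free; medium MEM + 10% FBS; compound or DMSO added by pintool; read Ex 540/Em 590 nm; Rose Bengal sodium as red reference fluorophore.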

The nature of experiment [6]: qHTS assay to test for compound auto fluorescence at 460 nm (blue) in HepG2 cell free culture (AID 720685). The essentials:
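Cell-free plates of MEM plus 10% FBS received 23 nL compound or DMSO vehicle; blue-channel (405/460 nm) intensity scored against triamterene as reference fluorophore.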

Experiment [7] has as its target Glucocorticoid receptor (Homo sapiens) (UniProt P04150). Put plainly: qHTS assay to identify small molecule agonists of the glucocorticoid receptor (GR) signaling pathway (AID 720691; active = well fitted activation curve with a large enough effect in the signal ratio in the repeat runs, not every such curve was filed as active; the % refers to the signal ratio). The essentials:
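Compounds in DMSO, alongside positive controls, were added to GR-bla HeLa reporter cells and incubated 18 h at 37 C; GRE-driven beta-lactamase was detected by fluorescence after 2 h with FRET substrate at room temperature.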

The target is the same in experiment [8]. Put plainly: qHTS assay to identify small molecule antagonists of the glucocorticoid receptor (GR) signaling pathway (AID 720692; active = well fitted inhibition curve with a large enough effect in the signal ratio in the repeat runs, not every such curve was filed as active; the % refers to the signal ratio). Summed up: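 In a 1536-well cell format, compounds were added 4 h after seeding GR-bla HeLa cells, together with dexamethasone at 5 nM final; reporter activity was measured by FRET-substrate fluorescence following 18 h at 37 C.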

Experiment [9] is described as follows: qHTS assay to identify small molecule antagonists of the glucocorticoid receptor (GR) signaling pathway - cell viability counter screen (AID 720693). Note: nearly all actives have a fitted effect of over 55% in size.
The nature of experiment [10]: qHTS assay for identifying genotoxic compounds that show differential cytotoxicity against isogenic chicken DT40 cell lines with known DNA damage response pathways - Rev3 mutant cell line (AID 743014). Note: nearly all actives have a fitted effect of over 55% in size. Note: potency is the fitted concentration of half-maximal effect.
Experiment [11] in a line: qHTS assay for identifying genotoxic compounds that show differential cytotoxicity against isogenic chicken DT40 cell lines with known DNA damage response pathways - Rad54/Ku70 mutant cell line (AID 743015). Note: nearly all actives have a fitted effect of over 60% in size. Note: potency is the fitted concentration of half-maximal effect.
A short description of experiment [12]: qHTS assay to identify small molecule antagonists of the androgen receptor (AR) signaling pathway - cell viability counter screen (AID 743033; note: nearly all actives have a fitted effect of over 45% in size; note: potency is the fitted concentration of half-maximal effect).
Experiment [13] is described as follows: qHTS assay to identify small molecule antagonists of the androgen receptor (AR) signaling pathway using the MDA cell line - cell viability counter screen (AID 743041; note: nearly all actives have a fitted effect of over 45% in size). Summed up: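 Viability read by CellTiter-Fluor fluorescence in the same wells as the antagonist screen, added after 15.5 h of a 16 h, 37C exposure. Human breast carcinoma MDA-kb2 AR-luc cells, compounds co-dosed with agonist R1881.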

The nature of experiment [14]: qHTS assay for identifying genotoxic compounds that show differential cytotoxicity against isogenic chicken DT40 cell lines with known DNA damage response pathways - wild type cell line (AID 743012). Note: nearly all actives have a fitted effect of over 60% in size. Note: potency is the fitted concentration of half-maximal effect. The essentials:
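Viability of DNA repair-proficient chicken DT40 cells was assessed by CellTiter-Glo luminescence following 40 h compound exposure at 37 C/5% CO2.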

Experiment [15] in a line: qHTS assay to identify small molecule antagonists of the thyroid receptor (TR) signaling pathway - cell viability counter screen (AID 743064). Note: nearly all actives have a fitted effect of over 50% in size. Note: potency is the fitted concentration of half-maximal effect. The essentials: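 GH3.TRE-Luc cells, 4 h pre-plating; cpd + T3 1 nM final; 37 °C 23.5 h; CellTiter-Fluor 30 min; fluorescence read.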
Experiment [16] in a line: qHTS assay to test for compound auto fluorescence at 460 nm (blue) in HepG2 cells (AID 720687). Summed up: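 Blue-channel autofluorescence (Ex/Em 405/460 nm, triamterene-equivalent) was measured after 1 hr compound exposure at 37 C, 5% CO2. Cells were HepG2, plated overnight at 37 C in MEM plus 10% FBS.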
Experiment [17] deals with Androgen receptor (Homo sapiens) (UniProt P10275). Put plainly: qHTS assay to identify small molecule antagonists of the androgen receptor (AR) signaling pathway (AID 743035; active = well fitted inhibition curve with a large enough effect in the signal ratio in the repeat runs, not every such curve was filed as active; the % refers to the signal ratio). The essentials:
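Reporter HEK293 cells were exposed to compounds and R1881 overnight (16 h, 37C); beta-lactamase activity was then quantified by FRET fluorescence.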

For experiment [18] the target is unchanged. As to the kind of experiment: qHTS assay to identify small molecule antagonists of the androgen receptor (AR) signaling pathway using the MDA cell line (AID 743042; note: nearly all actives have a fitted effect of over 55% in size; note: potency is the fitted concentration of half-maximal effect). The essentials:
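Antagonist mode: compounds plus R1881 agonist added to MDA-kb2 AR-luc cells, incubated 16 h at 37C. Luciferase reporter luminescence quantified, with multiplexed CellTiter-Fluor readout for cell viability.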

Values joined by “and” are separate entries in the source; they are usually repeats but may differ in a detail not shown here. Equal entries are not always repeated. Results filed as inconclusive are left out. Some compounds were tested as several samples or in several runs, with calls that do not always agree. Active and inactive are the calls of the source. Unless noted, calls come from the whole dose curve; as a rule, active = well fitted curve in the direction sought with a large enough effect in the repeat runs; inconclusive = weak or mixed curves; inactive = no such curve, though single readings can be large; an effect the other way counts as inactive or inconclusive.
% is set by controls: 0 for no effect and ±100 for the full control effect; tags give direction and shape of the fitted curve or compound fluorescence and quenching.

Chain of Androgen receptor (Homo sapiens) (P10275 whole entry, looked up): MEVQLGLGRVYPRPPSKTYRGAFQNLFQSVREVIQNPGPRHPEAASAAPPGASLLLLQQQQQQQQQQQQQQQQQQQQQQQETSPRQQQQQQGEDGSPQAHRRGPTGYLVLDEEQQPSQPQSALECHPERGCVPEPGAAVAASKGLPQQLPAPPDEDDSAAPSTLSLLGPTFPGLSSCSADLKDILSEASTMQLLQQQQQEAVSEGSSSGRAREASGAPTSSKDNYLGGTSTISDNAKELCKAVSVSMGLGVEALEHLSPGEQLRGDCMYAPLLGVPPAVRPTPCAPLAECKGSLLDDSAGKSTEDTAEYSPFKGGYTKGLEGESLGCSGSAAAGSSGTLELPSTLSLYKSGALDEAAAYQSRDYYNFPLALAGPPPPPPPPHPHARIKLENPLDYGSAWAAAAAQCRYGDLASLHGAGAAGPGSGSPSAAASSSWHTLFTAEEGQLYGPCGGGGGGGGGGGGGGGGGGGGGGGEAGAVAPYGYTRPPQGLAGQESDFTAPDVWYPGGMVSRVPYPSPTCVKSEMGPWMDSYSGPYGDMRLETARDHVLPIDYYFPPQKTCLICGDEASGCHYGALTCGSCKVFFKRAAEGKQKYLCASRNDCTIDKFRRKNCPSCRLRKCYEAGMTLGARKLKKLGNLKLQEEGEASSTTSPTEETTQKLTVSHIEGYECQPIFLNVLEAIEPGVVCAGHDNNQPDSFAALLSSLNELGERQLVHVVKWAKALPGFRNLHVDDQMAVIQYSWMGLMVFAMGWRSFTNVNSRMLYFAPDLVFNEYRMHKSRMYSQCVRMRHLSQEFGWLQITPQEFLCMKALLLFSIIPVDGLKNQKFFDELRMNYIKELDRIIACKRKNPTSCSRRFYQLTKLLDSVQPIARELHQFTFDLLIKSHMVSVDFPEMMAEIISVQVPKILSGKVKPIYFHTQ
Chain of Glucocorticoid receptor (Homo sapiens) (P04150 whole entry, looked up): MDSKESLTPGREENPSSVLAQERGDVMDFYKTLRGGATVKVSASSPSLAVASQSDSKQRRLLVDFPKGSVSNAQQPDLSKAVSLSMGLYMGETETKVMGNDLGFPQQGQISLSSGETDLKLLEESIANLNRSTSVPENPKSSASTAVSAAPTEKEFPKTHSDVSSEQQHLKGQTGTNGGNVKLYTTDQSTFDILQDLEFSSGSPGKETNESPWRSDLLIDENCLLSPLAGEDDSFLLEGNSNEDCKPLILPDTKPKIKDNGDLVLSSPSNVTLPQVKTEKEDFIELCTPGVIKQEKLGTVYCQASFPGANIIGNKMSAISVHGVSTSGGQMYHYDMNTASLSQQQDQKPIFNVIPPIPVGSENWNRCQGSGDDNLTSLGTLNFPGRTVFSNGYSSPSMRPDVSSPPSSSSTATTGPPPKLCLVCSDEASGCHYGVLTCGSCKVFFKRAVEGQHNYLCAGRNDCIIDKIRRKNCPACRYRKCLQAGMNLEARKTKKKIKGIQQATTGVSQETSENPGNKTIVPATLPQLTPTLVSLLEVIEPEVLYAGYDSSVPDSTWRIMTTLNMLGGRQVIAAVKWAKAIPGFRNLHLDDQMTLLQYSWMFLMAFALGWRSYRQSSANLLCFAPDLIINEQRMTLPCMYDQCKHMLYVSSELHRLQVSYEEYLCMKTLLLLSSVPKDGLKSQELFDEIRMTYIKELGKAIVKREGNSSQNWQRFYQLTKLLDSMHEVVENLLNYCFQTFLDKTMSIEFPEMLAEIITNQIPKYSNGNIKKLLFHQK

`CCc1cc(C(C)(C)C)c(O)c(C(C)(C)C)c1`: the Potency result in [1], in [2], in [3], in experiment [6], in experiment [7] and in experiment [8] was “inactive” each time. For the same compound, the Potency result in experiment [9], in [11], in experiment [12] and in experiment [13] was “inactive” in each case. Further, the result in experiment [4] and in [5] was inactive. Further, the Potency entry in [10] was “inactive and 15.4 µM (active)”.
`NCCCCCC(=O)O`: in [1], the fluorescence, % of fluorescein is -0.0215% [at 18.6 µM] (inactive). The fluorescence, % of fluorescent control in experiment [2] is 0.0269% [at 18.6 µM] (inactive); in experiment [4], -0.0259% [at 18.6 µM] (inactive); in experiment [6], 0.0102% [at 18.6 µM] (inactive). Besides, the activity change in experiment [3] was 0.0558% [at 18.6 µM, stronger effect = higher value] (inactive). Moreover, the fluorescence, % of Rose Bengal in experiment [5] was 0.496% [at 18.6 µM] (inactive). Besides, the Potency result in [7], in experiment [9], in experiment [14], in [11], in experiment [12] and in experiment [15] was “inactive” in each case.
Turning to `O=C1OC2(c3ccc(O)cc3Oc3cc(O)ccc32)c2ccccc21`, the Potency was 3.16 µM [fluorescent] (active) and 2.82 µM [fluorescent] (active) and 3.98 µM [fluorescent] (active) in [1]; 3.55 µM [fluorescent] (active) and 3.98 µM [fluorescent] (active) in experiment [3]. For the same compound, the Potency result in [2], in [6], in experiment [16], in experiment [9], in experiment [14] and in experiment [11] was “inactive” in each case. The Potency result in experiment [12] is “inactive”. The compound was called inactive in experiment [4] and in experiment [5].
Regarding `C[N+]1([O-])CCOCC1`, the Potency result in experiment [1], in experiment [2], in experiment [3], in experiment [6], in experiment [16] and in [7] was “inactive” in each case. The Potency entry in experiment [14], in experiment [10], in experiment [11], in experiment [12] and in experiment [13] was “inactive” in each case. Also, the compound was classed as inactive in [4] and in experiment [5].
With `O=C(O)CCc1ccccc1`, the Potency entry in experiment [1], in experiment [2], in experiment [3], in [6], in experiment [16] and in experiment [7] was “inactive” throughout. Moreover, the Potency result in experiment [8], in experiment [14], in [10], in [11], in experiment [12] and in experiment [15] was “inactive” each time. Moreover, the result in experiment [4] and in experiment [5] was inactive.
`CC1=CC(=O)c2ccccc2C1=O`: the Potency result in [1], in experiment [2], in [3], in experiment [6], in [7] and in experiment [17] was “inactive” in each case. Further, the compound was called inactive in experiment [4] and in experiment [5]. The Potency in experiment [14] was 21.1 µM (active) and 13.7 µM (active); in experiment [11], 26.6 µM (active) and 15.4 µM (active); in experiment [12], “inactive and 21.9 µM (active)”; in experiment [18] it was “inactive and 30.6 µM (active)”; in [15], 13.7 µM (active).
Take `COc1cc(C(=S)N2CCOCC2)ccc1O`: the Potency entry in [1], in [2], in experiment [3], in experiment [6], in experiment [16] and in experiment [7] was “inactive” each time. Moreover, the Potency entry in experiment [8], in experiment [9], in experiment [14], in experiment [10], in experiment [11] and in [12] was “inactive” throughout. Further, the Potency result in [13], in experiment [18] and in experiment [15] was “inactive” in each case. Besides, the compound was classed as inactive in experiment [4] and in experiment [5].
